ChEMBL document CHEMBL4513216, “Probing the Open Global Health Chemical Diversity Library for Multistage-Active Starting Points for Next-Generation Antimalarials” (ACS Infect Dis, 2020)
The whole screen tested about 69,000 compounds, of which about 8,600 (12%) showed an effect of 50% or more. For the sample, strong results were picked, then their nearest neighbours and some compounds at random.

What follows are compounds tested on Plasmodium berghei (assay: Screen against P. berghei liver stage (PbLuc), transformed with Luciferase, at 10uM). Details: tested at 10 uM.
Type: functional, HepG2
With `CCOC(=O)NCCC(=O)NCc1ccnc(Oc2ccc(F)cc2)c1` the INHIBITION was 21.5%.
`CCN(CC)CCNC(=O)c1ccc(Cl)c(NS(C)(=O)=O)c1` gave an INHIBITION of 18.6%.
For `CC(O)CNCc1c(C(C)C)nn(C)c1N1CCOCC1` (configuration not stated), the INHIBITION was 3.8%.
`O=C(Cn1nc2c(cc1=O)CCCC2)N[C@@H](C(=O)O)c1ccccc1` showed an INHIBITION of -19%.
`NC(=O)[C@@H]1CCCN1C(=O)c1csc(-c2ccc(C(F)(F)F)cc2)n1` gave an INHIBITION of 28.4%.
With `Cc1ccc(C)c(-n2nnnc2SCN2CCCCC2=O)c1` the INHIBITION was 13.7%.
Work on `Cn1nc(C(=O)N2CCOCC2)cc1C(=O)Nc1ncc(Cl)cc1Cl` yielded an INHIBITION of -0.71%.
`O=C(Cc1cccs1)Nc1cnn(C2CCOCC2)c1` showed an INHIBITION of 71.3%.
Work on `Cc1ccc(C)c(CSc2nnc(C(N)C(C)C)o2)c1` (configuration not stated) yielded an INHIBITION of 21.8%.
`CCN1CC2(CCNCC2)COc2ccccc2S1(=O)=O` was tested, and the INHIBITION was -0.79%.
Work on `Nc1nc2nc(C3CCCN(C(=O)c4cnccn4)C3)ccc2s1` (configuration not stated) yielded an INHIBITION of 26.8%.
Compound `Nc1cc(CCCNC(=O)NC2CCCC2)nn1-c1ccccc1` has an INHIBITION of -26.2%.
`CS(=O)(=O)c1cncnc1C1CCCN(C(=O)Cc2ccccc2F)C1` (configuration not stated) showed an INHIBITION of 17.985%.
Compound `O=C(C1CCOC1)N1CCC(OCc2ccccc2)CC1` (configuration not stated) has an INHIBITION of 33.9%.
In the case of `O=C(c1cccs1)N1CCC2(C1)c1ccccc1S(=O)(=O)N2CC1CC1` (configuration not stated), the INHIBITION is reported as 51.2%.
`Cn1nc(C(=O)N2CCSCC2)cc1NC(=O)c1ccccc1` showed an INHIBITION of 7.39%.
`COCCNC(=O)Cn1ccc2ccc(F)cc21` gave an INHIBITION of 17.1%.
In the case of `C=C(C)COc1ccccc1CN1CCC(NC(C)=O)CC1`, the INHIBITION is reported as 19.4%.
`c1ccc(O[C@H]2COCCN(Cc3c[nH]c4ccccc34)C2)cc1` showed an INHIBITION of -41.9%.
`CC(C)n1c(=O)c2ccccc2n(CCN(C)C)c1=O` gave an INHIBITION of -0.29%.
Compound `O=C1CCCN1C1CCCN(CCn2cc(Cl)cn2)C1` (configuration not stated) has an INHIBITION of -63.5%.
Compound `CN(C)Cc1ccnc(C2CCCN2Cc2ccncc2)n1` (configuration not stated) has an INHIBITION of 40.4%.
Work on `O=C(c1n[nH]cc1Cl)N1CCOCC1` yielded an INHIBITION of 39.1%.
`O=C(NC1CCCCC1)C1CCCN(C(=O)Nc2ccccn2)C1` (configuration not stated) showed an INHIBITION of 66.1%.
In the case of `N#Cc1cccc(CS(=O)(=O)NCC(O)Cc2ccccc2)c1` (configuration not stated), the INHIBITION is reported as 30.8%.
In the case of `O=C(N1CCCC1)N1CCC(Nc2ccncn2)CC1`, the INHIBITION is reported as 34.1%.
`CN1CCN(CCCNC(=O)c2nc3ccccc3c(=O)[nH]2)CC1` was tested, and the INHIBITION was 24.2%.
`Cc1nn(C2CCS(=O)(=O)C2)c(O)c1Cc1cccc(Cl)c1` (configuration not stated) was tested, and the INHIBITION was 28.5%.
`Cc1nc(CN2CCN(C)C(=O)C23CCN(CC2CCCC2)CC3)cs1` gave an INHIBITION of 49.4%.
`Cc1oc(-c2nc(C#N)c(NC3CC3)o2)cc1S(=O)(=O)N1CCCC1` showed an INHIBITION of 25.8%.
`CCC(C)C(=O)NCc1cccc(OCCN(C)C2CCOCC2)c1` (configuration not stated) showed an INHIBITION of 39.5%.
For `CC(=O)N1CCCC(Cc2nccn2C)C1` (configuration not stated), the INHIBITION was 5.56%.
`CC(=O)NCCNC(=O)c1cnc2c(c1)nc(-c1ccccc1Cl)n2C` showed an INHIBITION of -76.5%.
In the case of `CCc1nc(C)sc1CN1CCc2[nH]nc(-c3ccc(F)c(F)c3)c2C1`, the INHIBITION is reported as 37.2%.
For `Cc1cncc(C2CCCN2CCO)n1` (configuration not stated), the INHIBITION was 0.696%.
For `COc1ccc(Cl)cc1S(=O)(=O)N(C)CC(N)=O`, the INHIBITION was 23.5%.
Work on `Cc1nc([C@@H]2C[C@H]3CN(Cc4ccc5c(c4)OCO5)C[C@H]3O2)no1` yielded an INHIBITION of 29.4%.
Compound `Cc1cc(C(=O)N2CC(O)CO2)c2ccc(C)c(C)c2n1` (configuration not stated) has an INHIBITION of 15%.
`Cc1ccc(CN2CCC3(CC(=O)N(c4cccc(F)c4)C3)C2)o1` (configuration not stated) showed an INHIBITION of 12%.
Work on `Cc1cc(-c2cnc(N3CCNC(=O)C3)nc2-c2cccnc2C)on1` yielded an INHIBITION of 39.2%.
Work on `CC(NC(=O)c1cc(-c2cccc(Cl)c2)no1)C(=O)N1CCCC1` (configuration not stated) yielded an INHIBITION of 86.9%.
Work on `Cc1cccc(CN2CCCC3(CCC(=O)N3CCN(C)C)CC2)n1` (configuration not stated) yielded an INHIBITION of -6.05%.
In the case of `CCn1cnnc1C1CCN(C(=O)c2ccc3ccccc3n2)CC1`, the INHIBITION is reported as 26.4%.
`CCOc1cc(C(=O)N(C)C)ccc1NC(=O)C(C)c1ccsc1` (configuration not stated) gave an INHIBITION of 51.5%.
`CN(CCc1nc(-c2cccc(Cl)c2)no1)CCn1cccn1` showed an INHIBITION of 12.6%.
Compound `Cc1cccc(CN2C[C@@H]3COC[C@]3(CNC(=O)C3CC3)C2)c1` has an INHIBITION of 35.8%.
With `COc1cccc(CN2CC[C@H]3[C@@H](C2)[C@H](c2ccsc2)CN3C(C)=O)c1` the INHIBITION was 61.9%.
Work on `c1ccc(O[C@@H]2CC[C@H]3[C@H]2OCCN3Cc2ccsc2)nc1` yielded an INHIBITION of 20.9%.
Work on `O=C(O)COc1ccc(CN2CCCC(CCc3ccccc3)C2)cc1` (configuration not stated) yielded an INHIBITION of 28.5%.
`Cc1nc2ccccn2c1CN1C[C@@H](CN2CCOCC2)[C@@H](CO)C1` was tested, and the INHIBITION was 12.8%.
`CCCn1cc(S(=O)(=O)N[C@H]2CN(C(C)=O)C[C@@H]2C2CC2)cn1` was tested, and the INHIBITION was 24.2%.
For `CCOc1cc(CN[C@@H]2COC[C@H]2Cc2cc(C)no2)ccc1O`, the INHIBITION was 74.9%.
`O=C(c1cc(Cl)c(Br)[nH]1)N1CCN(Cc2ccco2)CC1` showed an INHIBITION of 63.8%.
`CS(=O)(=O)NCc1nnc2n1CCN(CC1CC1)C2` was tested, and the INHIBITION was 39.2%.
`CCOC(=O)CCC(=O)NC(C)c1ccc(NC(=O)CC)cc1` (configuration not stated) showed an INHIBITION of 37.1%.
Compound `Cc1ccc(C(=O)NC2CCN(C(=O)Nc3ccccn3)CC2)s1` has an INHIBITION of -21.9%.
With `Cc1n[nH]c(C)c1NC(=O)CN1CCCC1c1noc(C2CC2)n1` (configuration not stated) the INHIBITION was 26.5%.
For `O=C(Nc1ccc(-c2csnn2)cc1)NC(CCO)C1CC1` (configuration not stated), the INHIBITION was 6.11%.
In the case of `O=C([C@@H]1CC[C@@H]2[C@@H](CCN2Cc2cccs2)O1)N1CCCCO1`, the INHIBITION is reported as -75.3%.
In the case of `O=C(c1cscn1)N1CCO[C@H]2[C@@H](Oc3ccccn3)CC[C@@H]21`, the INHIBITION is reported as 63.8%.
For `Cc1ccc(CNC(=O)c2nc3c(o2)CN(C(=O)c2cccnc2)C3)o1`, the INHIBITION was -21.1%.
With `Cc1cnc(C(=O)N2C[C@@H]3CN(CC4CCCC4)CCO[C@@H]3C2)cn1` the INHIBITION was 13.6%.
`N#CC1(NC(=O)c2cc(Cl)ccc2OC(F)F)CCOCC1` showed an INHIBITION of 45.4%.
`CCC(CNC(=O)c1ccc(F)cc1F)N1CCc2ccccc2C1` (configuration not stated) gave an INHIBITION of 64.3%.
In the case of `O=C(c1ccc2c(c1)CCO2)N1CCN(c2cnccn2)CC1`, the INHIBITION is reported as -32%.
`CCOc1cc(CN(C)Cc2ccccc2)ccc1OC(F)F` showed an INHIBITION of 68.8%.
`Cc1cc(-c2cc3nc(C)c(C)c(NCC4COCCO4)n3n2)no1` (configuration not stated) was tested, and the INHIBITION was 8.57%.
Compound `c1cc(CNCc2ccnc(N3CCOCC3)c2)c2c(c1)OCO2` has an INHIBITION of -35.2%.
With `CCn1ncc2c1CCCC2NCc1ccc(OC)c(C)c1` (configuration not stated) the INHIBITION was 38%.
For `CCn1ccnc1C1CCN(Cc2cccc(Cl)c2)CC1`, the INHIBITION was 60.1%.
For `COCC1CN(Cc2csc(C)n2)Cc2nccn2C1` (configuration not stated), the INHIBITION was 4.61%.
For `Cc1nc(CN2CCC3(CCCN(Cc4cccnc4)C3)C2=O)cs1` (configuration not stated), the INHIBITION was 36.2%.
